# Test results as given in ChEMBL document CHEMBL2218924, “A broad activity screen in support of a chemogenomic map for kinase signalling research and drug discovery” (Biochem J, 2013).
# Tests used:
# [1] = target: T1, Mitogen-activated protein kinase kinase kinase 7 (Homo sapiens) (UniProt O43318); settings: at 10 µM
# T1 sequence (whole entry): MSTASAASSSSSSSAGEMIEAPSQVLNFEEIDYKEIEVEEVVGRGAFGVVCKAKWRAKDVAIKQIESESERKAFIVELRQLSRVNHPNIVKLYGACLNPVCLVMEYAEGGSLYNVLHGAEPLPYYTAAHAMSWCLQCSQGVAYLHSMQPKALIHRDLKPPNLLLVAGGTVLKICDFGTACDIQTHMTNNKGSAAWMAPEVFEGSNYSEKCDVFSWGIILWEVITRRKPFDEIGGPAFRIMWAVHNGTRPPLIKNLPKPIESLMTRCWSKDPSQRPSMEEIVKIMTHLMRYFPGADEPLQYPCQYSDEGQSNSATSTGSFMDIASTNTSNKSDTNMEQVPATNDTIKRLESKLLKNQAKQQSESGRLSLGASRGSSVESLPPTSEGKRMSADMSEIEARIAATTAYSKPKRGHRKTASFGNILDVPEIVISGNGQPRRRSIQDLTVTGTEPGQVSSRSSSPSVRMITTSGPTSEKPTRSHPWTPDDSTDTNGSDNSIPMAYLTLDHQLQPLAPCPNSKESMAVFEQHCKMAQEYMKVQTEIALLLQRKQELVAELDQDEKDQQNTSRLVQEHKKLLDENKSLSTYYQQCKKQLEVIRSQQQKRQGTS
# [2] = target: T2, Serine/threonine-protein kinase TBK1 (Homo sapiens) (UniProt Q9UHD2); settings: at 1 µM
# T2 sequence (whole entry): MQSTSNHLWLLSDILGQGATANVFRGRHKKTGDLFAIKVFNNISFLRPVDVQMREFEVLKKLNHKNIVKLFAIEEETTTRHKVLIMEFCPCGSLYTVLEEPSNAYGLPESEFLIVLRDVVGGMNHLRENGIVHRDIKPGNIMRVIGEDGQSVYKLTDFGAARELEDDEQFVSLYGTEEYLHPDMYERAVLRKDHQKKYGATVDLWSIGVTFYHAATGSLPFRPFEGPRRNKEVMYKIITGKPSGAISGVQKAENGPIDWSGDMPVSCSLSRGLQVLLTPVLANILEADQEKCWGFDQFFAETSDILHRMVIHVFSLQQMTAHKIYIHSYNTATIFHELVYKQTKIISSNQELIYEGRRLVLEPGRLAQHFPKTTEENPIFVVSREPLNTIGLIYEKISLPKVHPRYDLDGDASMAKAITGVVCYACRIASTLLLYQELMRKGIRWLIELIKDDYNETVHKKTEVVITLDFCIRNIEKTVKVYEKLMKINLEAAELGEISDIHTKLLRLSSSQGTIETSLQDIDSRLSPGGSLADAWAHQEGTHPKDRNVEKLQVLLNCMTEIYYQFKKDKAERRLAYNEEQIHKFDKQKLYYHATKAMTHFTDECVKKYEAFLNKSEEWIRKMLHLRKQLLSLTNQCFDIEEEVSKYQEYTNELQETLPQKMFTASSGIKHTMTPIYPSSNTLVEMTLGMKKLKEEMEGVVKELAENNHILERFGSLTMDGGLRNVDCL
# [3] = target: T2, Serine/threonine-protein kinase TBK1 (Homo sapiens); settings: at 10 µM
# [4] = target: T3, Inhibitor of nuclear factor kappa-B kinase subunit alpha (Homo sapiens) (UniProt O15111); settings: at 1 µM
# T3 sequence (whole entry): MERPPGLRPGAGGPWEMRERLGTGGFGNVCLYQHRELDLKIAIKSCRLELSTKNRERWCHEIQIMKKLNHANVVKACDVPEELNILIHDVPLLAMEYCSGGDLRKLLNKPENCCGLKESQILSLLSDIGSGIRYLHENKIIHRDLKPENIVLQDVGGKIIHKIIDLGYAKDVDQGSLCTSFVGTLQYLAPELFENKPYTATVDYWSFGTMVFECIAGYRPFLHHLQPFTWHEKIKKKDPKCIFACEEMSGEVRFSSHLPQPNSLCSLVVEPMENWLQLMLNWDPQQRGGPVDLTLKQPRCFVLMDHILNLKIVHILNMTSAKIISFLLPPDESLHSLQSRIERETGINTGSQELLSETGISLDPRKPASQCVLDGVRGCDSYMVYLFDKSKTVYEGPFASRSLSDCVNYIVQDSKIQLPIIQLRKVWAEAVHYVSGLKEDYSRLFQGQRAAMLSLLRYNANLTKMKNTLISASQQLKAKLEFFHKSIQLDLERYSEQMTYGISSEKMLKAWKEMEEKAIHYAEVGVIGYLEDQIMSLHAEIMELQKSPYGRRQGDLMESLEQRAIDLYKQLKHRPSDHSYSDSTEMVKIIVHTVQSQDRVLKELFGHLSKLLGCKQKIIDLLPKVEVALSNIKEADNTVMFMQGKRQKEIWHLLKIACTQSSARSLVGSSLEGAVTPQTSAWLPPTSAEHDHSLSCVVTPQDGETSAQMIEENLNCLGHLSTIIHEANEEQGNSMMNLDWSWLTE
# [5] = target: T3, Inhibitor of nuclear factor kappa-B kinase subunit alpha (Homo sapiens); settings: at 10 µM
# [6] = target: T4, Inhibitor of nuclear factor kappa-B kinase subunit beta (Homo sapiens) (UniProt O14920); settings: at 1 µM
# T4 sequence (whole entry): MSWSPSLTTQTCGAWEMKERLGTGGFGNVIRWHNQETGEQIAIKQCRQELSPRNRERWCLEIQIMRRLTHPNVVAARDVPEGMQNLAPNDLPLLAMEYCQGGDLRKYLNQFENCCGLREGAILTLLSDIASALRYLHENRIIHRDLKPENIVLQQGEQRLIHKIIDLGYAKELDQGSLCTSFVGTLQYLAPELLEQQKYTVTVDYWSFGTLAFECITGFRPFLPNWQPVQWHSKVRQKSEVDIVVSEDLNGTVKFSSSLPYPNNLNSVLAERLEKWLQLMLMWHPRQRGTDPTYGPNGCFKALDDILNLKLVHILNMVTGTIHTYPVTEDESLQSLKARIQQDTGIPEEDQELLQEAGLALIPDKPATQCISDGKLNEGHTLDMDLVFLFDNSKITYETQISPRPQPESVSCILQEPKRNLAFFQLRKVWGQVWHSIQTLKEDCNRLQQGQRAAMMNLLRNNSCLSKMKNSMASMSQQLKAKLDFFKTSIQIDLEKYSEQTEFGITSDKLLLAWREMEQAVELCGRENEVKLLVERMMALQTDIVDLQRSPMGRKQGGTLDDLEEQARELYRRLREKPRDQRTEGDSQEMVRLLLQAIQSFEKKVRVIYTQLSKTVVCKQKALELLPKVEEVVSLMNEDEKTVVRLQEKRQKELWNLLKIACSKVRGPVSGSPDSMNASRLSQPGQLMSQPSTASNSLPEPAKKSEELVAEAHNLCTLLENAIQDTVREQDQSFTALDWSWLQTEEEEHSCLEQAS
# [7] = target: T4, Inhibitor of nuclear factor kappa-B kinase subunit beta (Homo sapiens); settings: at 10 µM
# [8] = target: T5, Serine/threonine-protein kinase TAO1 (Homo sapiens) (UniProt Q7L7X3); settings: at 1 µM
# T5 sequence (whole entry): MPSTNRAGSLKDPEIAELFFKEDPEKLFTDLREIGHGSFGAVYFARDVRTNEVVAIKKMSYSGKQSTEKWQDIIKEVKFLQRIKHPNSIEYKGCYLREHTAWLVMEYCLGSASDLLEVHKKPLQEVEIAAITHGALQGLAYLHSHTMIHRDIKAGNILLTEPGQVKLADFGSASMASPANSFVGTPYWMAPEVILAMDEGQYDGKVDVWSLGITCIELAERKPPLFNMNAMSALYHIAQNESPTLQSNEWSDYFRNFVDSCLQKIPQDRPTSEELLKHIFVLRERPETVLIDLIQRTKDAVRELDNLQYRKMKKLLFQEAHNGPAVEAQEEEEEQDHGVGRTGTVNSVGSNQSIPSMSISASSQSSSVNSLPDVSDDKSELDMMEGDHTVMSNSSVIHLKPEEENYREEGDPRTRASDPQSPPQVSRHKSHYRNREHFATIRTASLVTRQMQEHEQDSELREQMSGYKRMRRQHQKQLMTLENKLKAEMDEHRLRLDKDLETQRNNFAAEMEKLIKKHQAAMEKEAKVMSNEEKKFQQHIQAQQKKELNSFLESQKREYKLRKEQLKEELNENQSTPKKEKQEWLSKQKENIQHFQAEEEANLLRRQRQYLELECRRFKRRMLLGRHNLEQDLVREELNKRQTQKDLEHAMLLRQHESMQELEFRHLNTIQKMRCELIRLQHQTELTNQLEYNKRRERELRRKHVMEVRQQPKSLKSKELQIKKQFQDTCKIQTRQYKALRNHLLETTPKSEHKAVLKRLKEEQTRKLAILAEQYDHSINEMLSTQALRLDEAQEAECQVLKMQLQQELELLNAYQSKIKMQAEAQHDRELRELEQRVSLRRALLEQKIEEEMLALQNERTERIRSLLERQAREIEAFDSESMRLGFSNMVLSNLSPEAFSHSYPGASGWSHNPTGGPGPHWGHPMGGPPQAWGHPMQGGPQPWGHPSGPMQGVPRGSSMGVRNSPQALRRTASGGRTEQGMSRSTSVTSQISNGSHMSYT
# [9] = target: T5, Serine/threonine-protein kinase TAO1 (Homo sapiens); settings: at 10 µM
# [10] = target: T6, Serine/threonine-protein kinase TAO3 (Homo sapiens) (UniProt Q9H2K8); settings: at 10 µM
# T6 sequence (whole entry): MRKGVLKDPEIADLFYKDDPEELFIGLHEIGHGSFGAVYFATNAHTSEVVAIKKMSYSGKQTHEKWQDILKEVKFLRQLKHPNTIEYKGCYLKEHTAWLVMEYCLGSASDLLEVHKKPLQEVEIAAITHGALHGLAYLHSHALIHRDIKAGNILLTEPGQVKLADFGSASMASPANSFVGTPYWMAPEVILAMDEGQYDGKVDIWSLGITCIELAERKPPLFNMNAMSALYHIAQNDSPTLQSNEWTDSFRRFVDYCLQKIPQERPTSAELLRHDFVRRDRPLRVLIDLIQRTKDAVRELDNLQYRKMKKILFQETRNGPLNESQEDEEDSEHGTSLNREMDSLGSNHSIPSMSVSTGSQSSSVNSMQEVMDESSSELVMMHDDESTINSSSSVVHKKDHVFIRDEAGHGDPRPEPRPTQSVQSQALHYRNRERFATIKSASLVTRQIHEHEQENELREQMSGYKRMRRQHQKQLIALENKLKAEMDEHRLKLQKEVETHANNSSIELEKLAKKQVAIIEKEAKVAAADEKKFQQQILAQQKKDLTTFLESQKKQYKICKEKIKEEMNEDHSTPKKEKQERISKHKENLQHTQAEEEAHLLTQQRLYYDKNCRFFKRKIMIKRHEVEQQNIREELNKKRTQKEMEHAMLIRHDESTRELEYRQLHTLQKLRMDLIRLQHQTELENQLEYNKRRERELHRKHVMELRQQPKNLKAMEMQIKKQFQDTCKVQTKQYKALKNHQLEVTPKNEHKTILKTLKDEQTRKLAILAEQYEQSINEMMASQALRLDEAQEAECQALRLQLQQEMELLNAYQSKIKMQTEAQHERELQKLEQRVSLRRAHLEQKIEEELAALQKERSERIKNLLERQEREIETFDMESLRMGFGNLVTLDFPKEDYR
# [11] = target: T7, Serine/threonine-protein kinase TAO2 (Homo sapiens) (UniProt Q9UL54); settings: at 1 µM
# T7 sequence (whole entry): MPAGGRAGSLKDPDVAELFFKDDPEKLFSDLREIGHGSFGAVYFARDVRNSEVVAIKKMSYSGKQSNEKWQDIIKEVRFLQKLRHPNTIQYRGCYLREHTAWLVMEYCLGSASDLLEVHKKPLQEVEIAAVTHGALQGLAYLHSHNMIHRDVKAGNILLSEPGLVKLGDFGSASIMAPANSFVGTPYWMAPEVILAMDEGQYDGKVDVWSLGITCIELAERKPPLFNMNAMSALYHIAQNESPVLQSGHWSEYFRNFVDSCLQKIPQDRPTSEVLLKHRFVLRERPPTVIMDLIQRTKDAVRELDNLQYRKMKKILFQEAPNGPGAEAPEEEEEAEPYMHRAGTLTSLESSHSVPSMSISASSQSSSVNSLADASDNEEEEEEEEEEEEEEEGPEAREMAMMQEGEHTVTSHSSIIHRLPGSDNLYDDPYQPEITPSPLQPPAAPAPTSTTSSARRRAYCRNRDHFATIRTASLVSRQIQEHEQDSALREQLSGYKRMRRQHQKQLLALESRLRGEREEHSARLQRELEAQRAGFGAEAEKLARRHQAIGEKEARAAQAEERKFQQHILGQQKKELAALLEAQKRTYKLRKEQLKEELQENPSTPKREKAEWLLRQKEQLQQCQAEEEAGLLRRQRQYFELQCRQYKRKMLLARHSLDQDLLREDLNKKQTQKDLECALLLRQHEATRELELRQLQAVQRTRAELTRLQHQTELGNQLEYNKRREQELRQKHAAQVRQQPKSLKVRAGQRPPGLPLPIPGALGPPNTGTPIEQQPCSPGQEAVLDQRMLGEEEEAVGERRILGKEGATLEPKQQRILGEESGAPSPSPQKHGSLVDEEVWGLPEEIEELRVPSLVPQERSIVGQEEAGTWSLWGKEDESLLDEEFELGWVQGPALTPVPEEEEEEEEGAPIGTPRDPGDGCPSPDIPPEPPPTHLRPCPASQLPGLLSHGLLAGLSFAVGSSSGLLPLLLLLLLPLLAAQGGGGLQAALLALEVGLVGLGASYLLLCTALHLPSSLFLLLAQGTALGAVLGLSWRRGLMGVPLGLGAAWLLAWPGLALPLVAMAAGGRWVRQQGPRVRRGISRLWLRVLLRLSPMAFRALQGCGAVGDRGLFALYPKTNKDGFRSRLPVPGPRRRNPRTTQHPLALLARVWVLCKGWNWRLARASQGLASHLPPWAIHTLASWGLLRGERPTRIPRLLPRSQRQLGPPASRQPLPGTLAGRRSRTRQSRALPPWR
# [12] = target: T7, Serine/threonine-protein kinase TAO2 (Homo sapiens); settings: at 10 µM
# [13] = target: Insulin receptor (Homo sapiens) (UniProt P06213); settings: at 1 µM
# Chain of Insulin receptor (Homo sapiens) (P06213 28-758 limits assumed): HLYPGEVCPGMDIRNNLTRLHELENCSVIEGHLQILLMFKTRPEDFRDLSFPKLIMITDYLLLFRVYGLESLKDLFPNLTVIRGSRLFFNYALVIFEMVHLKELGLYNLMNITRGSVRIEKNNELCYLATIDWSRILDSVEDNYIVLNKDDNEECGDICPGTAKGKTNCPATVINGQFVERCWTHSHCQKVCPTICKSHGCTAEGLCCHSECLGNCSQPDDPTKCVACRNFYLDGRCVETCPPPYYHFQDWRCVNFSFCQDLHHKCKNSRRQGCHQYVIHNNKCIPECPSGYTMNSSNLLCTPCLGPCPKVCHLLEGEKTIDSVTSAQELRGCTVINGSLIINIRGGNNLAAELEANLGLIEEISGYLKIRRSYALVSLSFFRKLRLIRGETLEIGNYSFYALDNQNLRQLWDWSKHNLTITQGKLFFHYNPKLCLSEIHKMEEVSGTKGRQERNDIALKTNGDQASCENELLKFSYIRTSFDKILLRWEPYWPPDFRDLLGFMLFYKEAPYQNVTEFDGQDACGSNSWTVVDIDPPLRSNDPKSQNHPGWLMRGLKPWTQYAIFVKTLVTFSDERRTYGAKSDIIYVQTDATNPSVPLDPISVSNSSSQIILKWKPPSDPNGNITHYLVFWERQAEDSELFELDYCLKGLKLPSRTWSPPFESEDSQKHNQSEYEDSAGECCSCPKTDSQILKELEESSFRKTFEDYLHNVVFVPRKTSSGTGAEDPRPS
# Chain of Insulin receptor (Homo sapiens) (P06213 763-1382 limits assumed): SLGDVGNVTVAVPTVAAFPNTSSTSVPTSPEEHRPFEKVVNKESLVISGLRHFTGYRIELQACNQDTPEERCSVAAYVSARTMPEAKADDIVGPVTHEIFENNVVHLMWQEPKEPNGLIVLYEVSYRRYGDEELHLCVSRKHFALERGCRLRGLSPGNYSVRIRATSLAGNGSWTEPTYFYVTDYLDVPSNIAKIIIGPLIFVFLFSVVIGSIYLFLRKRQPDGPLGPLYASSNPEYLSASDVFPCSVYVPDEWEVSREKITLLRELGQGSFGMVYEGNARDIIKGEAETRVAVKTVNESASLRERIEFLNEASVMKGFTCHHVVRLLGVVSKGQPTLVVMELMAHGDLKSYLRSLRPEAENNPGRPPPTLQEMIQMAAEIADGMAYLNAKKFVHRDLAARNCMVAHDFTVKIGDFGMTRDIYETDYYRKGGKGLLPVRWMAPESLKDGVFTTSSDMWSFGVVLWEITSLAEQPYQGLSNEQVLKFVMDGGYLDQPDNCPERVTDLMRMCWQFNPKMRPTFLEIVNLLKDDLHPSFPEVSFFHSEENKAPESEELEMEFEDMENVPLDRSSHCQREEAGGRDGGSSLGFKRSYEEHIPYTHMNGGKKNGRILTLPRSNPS
structure (smiles),measurement,setting,value
COc1ccc(CNC(=O)Nc2ncc([N+](=O)[O-])s2)cc1,residual activity,[1],79%
same,residual activity,[2],59%
same,residual activity,[3],59%
same,residual activity,[4],111%
same,residual activity,[5],113%
same,residual activity,[6],109%
same,residual activity,[7],108%
Fc1ccc(-c2nc3n(c2-c2ccncc2)CCS3)cc1,residual activity,[1],88%
same,residual activity,[8],99%
same,residual activity,[9],83%
same,residual activity,[10],76%
same,residual activity,[3],89%
O=C(Nc1ccc(Cl)cc1)c1ccccc1NCc1ccncc1,residual activity,[11],101%
same,residual activity,[12],61%
same,residual activity,[13],100%
